# Screening results (PubChem BioAssay)
# Shown are actives, neighbours in structure and some others; about 1.3% of the full set was active somewhere.
# NPR1 activator: GC-A (human) enzyme activation. P16066. HEK293 GC-A cells, cGMP TR-FRET, EC30 ANP; 0% at EC30 ANP, 100% saturating ANP. activation, % at 10 µM. hit rate 0.14% among 370,000; in the data active means activation above about 40%
# Target sequence (P16066 whole entry, looked up): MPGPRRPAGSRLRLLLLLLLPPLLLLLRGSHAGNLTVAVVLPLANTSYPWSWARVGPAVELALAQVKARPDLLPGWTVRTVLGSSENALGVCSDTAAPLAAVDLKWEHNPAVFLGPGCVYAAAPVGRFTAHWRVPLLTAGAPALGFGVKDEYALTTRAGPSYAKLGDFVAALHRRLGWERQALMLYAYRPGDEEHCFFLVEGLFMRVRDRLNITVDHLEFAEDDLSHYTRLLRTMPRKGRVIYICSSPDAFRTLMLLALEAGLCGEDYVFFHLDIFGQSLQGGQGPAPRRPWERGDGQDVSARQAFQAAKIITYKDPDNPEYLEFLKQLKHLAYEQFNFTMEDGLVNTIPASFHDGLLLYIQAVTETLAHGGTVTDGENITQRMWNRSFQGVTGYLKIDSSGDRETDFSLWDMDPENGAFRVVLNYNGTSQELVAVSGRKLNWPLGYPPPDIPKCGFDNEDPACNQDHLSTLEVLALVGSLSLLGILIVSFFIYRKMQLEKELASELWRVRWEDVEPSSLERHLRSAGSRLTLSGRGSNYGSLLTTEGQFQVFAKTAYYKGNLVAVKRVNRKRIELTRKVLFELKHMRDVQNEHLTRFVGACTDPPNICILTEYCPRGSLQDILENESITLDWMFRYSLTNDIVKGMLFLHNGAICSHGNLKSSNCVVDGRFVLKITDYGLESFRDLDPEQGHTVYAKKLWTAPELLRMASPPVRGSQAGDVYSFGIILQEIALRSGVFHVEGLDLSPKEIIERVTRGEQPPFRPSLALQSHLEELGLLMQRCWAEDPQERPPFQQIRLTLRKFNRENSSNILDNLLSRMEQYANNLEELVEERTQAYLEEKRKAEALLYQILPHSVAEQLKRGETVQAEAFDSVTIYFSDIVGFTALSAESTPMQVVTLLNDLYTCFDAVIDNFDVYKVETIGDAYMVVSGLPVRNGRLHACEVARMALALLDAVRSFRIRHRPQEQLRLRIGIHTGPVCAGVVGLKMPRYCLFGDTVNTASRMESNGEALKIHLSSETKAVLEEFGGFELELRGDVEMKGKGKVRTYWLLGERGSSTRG
# ADAM10 inh: inhibits human ADAM10 | O14672 | recombinant ADAM10, EDANS/DABCYL FRET peptide cleavage, 3 h | inhibition, % at 7 µM | hit rate 0.62% among 370,000 | AID 720582;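 active means inhibition above a per-campaign cutoff equal to the mean of compounds falling between control-based bounds plus 3 SD, cut at about 20% in these data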;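 further: 0% = DMSO wells while the 100% control is not disclosed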
# GC-B act: GC-B (human) receptor activation; hit rate 0.11% among 370,000; HEK293-GC-B cells, CNP EC30, cGMP TR-FRET; 0% at EC30 CNP, 100% saturating CNP; P20594; activation, % at 10 µM;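 active means activation at 10 µM reaching about 35% in either raw or pattern-adjusted values, limit read from the data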
# ADAM17 inh: ADAM17 inhibition, QFRET primary screen | P78536 | recombinant ADAM17, EDANS/DABCYL FRET peptide cleavage | inhibition, % at 6.95 µM | hit rate 0.83% among 370,000 | AID 720648;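 active means inhibition above the mean of compounds lying between control limits plus 3 SD, set per campaign, cut at about 8.5% in these data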;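 further: 0% = DMSO-only wells as the low control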
# ADAM10 confirm: human ADAM10 inhibition, confirmation; shares compounds with ADAM10 inh; ADAM10 QFRET peptide cleavage, EDANS fluorescence; inhibition, % at 6.95 µM; hit rate 1% among 2,100; AID 743208;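 active means inhibition above about 20% chosen separately for each screening run, limit read from the data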;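 further: 0% = DMSO wells and 100% = marimastat wells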
# ADAM17 ctr: counter-screen for ADAM10 exosite inhibitors: inhibitors of human ADAM17. shares compounds with ADAM10 inh. ADAM17 QFRET peptide cleavage, EDANS fluorescence. inhibition, % at 6.95 µM. hit rate 0.5% among 2,100. AID 743214;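 active means mean triplicate inhibition above the solvent-only control wells' mean plus 3 SD, cut at about 12% in these data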;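 further: 0% = DMSO wells and 100% = marimastat wells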
# * marks the source's active call; other numbers are inactive results; x = no result shown.
SMILES,NPR1 activator,ADAM10 inh,GC-B act,ADAM17 inh,ADAM10 confirm,ADAM17 ctr
COc1ccccc1N(C)S(=O)(=O)c1ccc(Cl)c(C(=O)NNC(=O)c2ccccc2O)c1,5,6,-1,5,x,x
COc1ccc(NS(=O)(=O)c2ccc(O)c(C(=O)OCC(=O)NC(C)C3CC4CCC3C4)c2)cc1 (centres undefined),-5,-5,0,-6,x,x
Nc1ccc(S(=O)(=O)Nc2nccs2)cc1N=Nc1ccccc1[N+](=O)[O-],-9,22*,-5,-2,3,0
O=C(c1ccccc1)c1ccc(OCCn2cnc3ccccc3c2=O)cc1,-1,9,-3,-3,x,x
CCOC(=O)c1ccc(NC(=O)c2c(N)n(C)c(=O)n(C)c2=O)cc1,2,2,-5,-1,x,x
CC(=O)NCCNc1nc(NCC2CC2)nc2cc(-c3ccccc3)sc12,8,-119,-5,-32,x,x
O=C(CCC(=O)N1CCN(S(=O)(=O)c2ccc(Cl)cc2)CC1)Nc1ccc2ccccc2c1,-2,22*,-10,6,5,2
COc1cccc(CNC(=O)Cc2ccc(-c3ccccc3)cc2)c1,5,-13,-1,-2,x,x
c1ccc(CN2CCN(c3ncnc4sccc34)CC2)cc1,-3,3,-3,2,x,x
C/C(N)=C(/C#N)C(=O)CSc1nn(-c2ccc(Cl)cc2)c(=S)s1,1,24*,-8,8,4,1
CC(C)[C@H](NC(=O)c1ccc(C(C)(C)C)cc1)C(=O)N1CCN(Cc2ccc3c(c2)OCO3)CC1,-2,-9,-7,1,x,x
CCc1nnc(NS(=O)(=O)c2ccc(NC(=O)c3cccc([N+](=O)[O-])c3)cc2)s1,5,1,-3,-3,x,x
CC(Nc1nc(-c2ccc(F)cc2)cs1)c1nc2cc(Cl)c(N3CCCCC3)cc2n1CCOCCO (centres undefined),-1,15,-3,8,x,x
CCN(CC)C(=O)CC[C@H]1CC[C@]2(CCCN(Cc3cccnc3)C2)O1,4,-1,-1,2,x,x
Cc1noc(C)c1C(=O)Nc1nc2ccccc2s1,4,-8,4,-7,x,x
Cc1ccc(NS(=O)(=O)c2ccc(NC(=O)C(C)Sc3ccc(Cl)cc3)cc2)c(C)c1 (centres undefined),-3,27*,0,8,9,4
CC(C)(C)c1nn(-c2ccccc2)c2[nH]c(=O)c(C=O)cc12,5,78*,0,-2,5,2
CCCCN(C(=O)c1ccccc1Br)C(c1ccc(OC)cc1)c1nc2ccccc2[nH]1 (centres undefined),-6,21*,-6,7,3,1
CCOC(=O)c1ccc(N2C(=O)c3n[nH]c(-c4ccco4)c3C2c2ccc([N+](=O)[O-])cc2)cc1 (centres undefined),34,23*,3,7,12,3
CCN1CCN(c2ccc(S(=O)(=O)N3CCOCC3)cc2NC(=O)C2CCC(C(C)(C)C)CC2)CC1 (centres undefined),2,-5,2,-1,x,x
COc1ccc([C@@H]2[C@@H]3C(=O)N(C(C)(C)C)C(=O)[C@@H]3[C@]3(Cc4ccccc4)C(=O)N(c4ccc(OC)cc4)C(=O)N23)cc1,1,23*,-3,2,1,0
CC1(C)CC2(OC2c2ccccc2[N+](=O)[O-])C(=O)c2ccccc21 (centres undefined),-3,-8,-2,-1,x,x
C/C=C(\C)C(=O)Nc1cccc(C2=NOC3(C2)C[C@@H](C(N)=O)N(C(=O)c2cc([N+](=O)[O-])cc([N+](=O)[O-])c2C)C3)c1 (some centres undefined),2,-6,2,-4,x,x
Cc1ccc(S(=O)(=O)N(C)CC(=O)Nc2cccnc2)cc1,3,1,5,0,x,x
O=C(CCN1CCN(c2ccccc2)CC1)NNC(=S)Nc1ccccc1Cl,-1,21*,-2,15*,1,1
CCc1ccc(NC(=O)c2ccc(F)c(S(=O)(=O)N(CC)c3ccccc3)c2)cc1,5,20*,4,3,3,0
C=CCc1cccc(CNc2nc3ccccc3n2CC)c1O,-6,20*,-5,5,3,1
